Screening data deposited in PubChem BioAssay by National Center for Advancing Translational Sciences (NCATS).
The list is not random: actives were taken first. Their share in the collection is about 5.9%.
GLP-1R agonist = qHTS of GLP-1 Receptor Agonists; Potency, µM (highest dose often 45.6 µM), without a hit: at the highest dose activation, usual class: activators; AID 624172, 2012; 380,000 tested, 0.007% active; HEK293 GLP-1R CRE-luciferase, luminescence, 4-6 h; cells express a hypersensitive GLP-1R form; further: % of control where 0% means no effect
Target sequence (P43220 whole entry, looked up): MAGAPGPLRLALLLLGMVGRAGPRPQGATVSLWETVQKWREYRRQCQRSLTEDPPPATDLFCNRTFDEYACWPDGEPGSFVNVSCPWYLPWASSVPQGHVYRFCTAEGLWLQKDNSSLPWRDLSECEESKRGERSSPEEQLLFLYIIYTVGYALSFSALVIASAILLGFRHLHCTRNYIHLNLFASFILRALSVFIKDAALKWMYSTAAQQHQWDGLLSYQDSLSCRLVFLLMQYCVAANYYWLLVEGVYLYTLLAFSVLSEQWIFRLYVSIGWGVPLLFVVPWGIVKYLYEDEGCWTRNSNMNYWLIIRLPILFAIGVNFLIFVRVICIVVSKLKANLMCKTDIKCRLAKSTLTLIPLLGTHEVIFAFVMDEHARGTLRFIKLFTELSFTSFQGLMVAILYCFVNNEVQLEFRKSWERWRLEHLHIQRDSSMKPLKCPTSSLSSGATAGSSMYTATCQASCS
GLP1R cytotox = qHTS of GLP-1 Receptor Inverse Agonists: Cytotox Screen; HEK293 cAMP-luciferase reporter cells, luminescence, 24 h; Potency, µM (series often up to 38.3 µM), inactives show at the highest dose activity change, negative = inhibition, actives largely listed as inhibitors; 410,000 tested, 0.13% active; AID 624418, 2012;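 further: loss of luciferase light is scored as toxicity; on the % scale 0 is the no-effect control and ±100 the full control effect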
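Here, cytotoxicity is scored as loss of luminescence. The MLSMR collection was tested on cells seeded in medium containing 10% Nu serum, with a 24 hr compound exposure preceded by 12 hours of culture.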
GLP-1R inv ag = qHTS of GLP-1 Receptor Inverse Agonists (Inhibition Mode) | Glucagon-like peptide 1 receptor (Homo sapiens), P43220 | HEK293 GLP-1R CRE-luciferase, luminescence, 24 h; GLP-1R form is constitutively active | Potency, µM (doses to about 38.3 µM), without a hit: at the highest dose activity change, negative = inhibition, most hits filed as inhibitors | 410,000 tested, 1.6% active | AID 624417, 2012; further: on the % scale 0 is the no-effect control and ±100 the full control effect; nearly all actives have a fitted effect of over 55% in size
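HEK293 cells stably co-expressing a cAMP-responsive luciferase reporter and constitutively active GLP-1R were seeded, incubated 12 h, then exposed to compounds for 24 h at 37 C. Luminescence was read 12 min after detection reagent; inverse agonists lower signal.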
VP16 counter = VP16 counterscreen qHTS for inhibitors of ROR gamma transcriptional activity; 310,000 tested, 3.5% active; Potency, µM (series often up to 53.6 µM), without a hit: at the top dose activity, negative = inhibition, usual class: inhibitors; Drosophila S2 Gal4-VP16 UAS-luciferase, luminescence, 20 h;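 further: Gal4-VP16 expression switched on by copper sulfate through the metallothionein promoter; on the % scale 0 is the no-effect control and ±100 the full control effect; nearly all actives have a fitted effect of over 50% in size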
RORg inh = qHTS for inhibitors of ROR gamma transcriptional activity. Nuclear receptor ROR-gamma (Mus musculus), P51450. Drosophila S2 Gal4-RORgamma UAS-luciferase reporter, 20 h. Potency, µM (titrated, usually from 53.6 µM), for the others: at the highest dose activity change, negative = inhibition, most hits filed as inhibitors. 310,000 tested, 5.4% active. AID 2551, 2010; further: on the % scale 0 is the no-effect control and ±100 the full control effect; nearly all actives have a fitted effect of over 60% in size
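Luciferase reporter read in Schneider cells carrying Gal4-RORγ (mouse) and UAS-Photinus luciferase; cells given compound 1 h before 700 uM copper sulfate induction, then incubated 20 h at ambient temperature.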
* hit, by the source's call; ? = inconclusive; / = no result shown; [ ] = dose if it differs, or a comment. The call rests on the fitted dose curve; in most records, active means well fitted curve in the direction sought with a large enough effect; inconclusive means small, poorly fitted or top-dose-only effect, or another doubt; inactive means no such curve, though single readings can be large; an effect the other way counts as inactive or inconclusive. Potency means the concentration at half of the fitted maximal effect.

SMILES | GLP-1R agonist | GLP1R cytotox | GLP-1R inv ag | VP16 counter | RORg inh
FC(F)(F)c1ccccc1-c1nc(Nc2ccncc2)c2ccccc2n1 | / | / | / | ? | 11µM*
C=CCSc1nc2ccccc2c(=O)n1C1CCOC(C)(C)C1 (stereo not drawn) | 12% | 4% | 10µM* | 0% | 1%
CCCCNC(=S)Nc1ccc(-c2nc3ccc(C)cc3s2)cc1 | -32% | -20% | ? | ? | 3.2µM*
COc1cc(-c2nc3ccc(C)cn3c2NCc2ccccc2)ccc1SC1CCCCC1 | 0% | -15% | 4µM* | / | /
O=C1CN(C(=O)COc2ccc(Cl)cc2)C(c2ccc(F)cc2)c2cc(Br)ccc2N1 (stereo not drawn) | / | -28% | ? | / | /
CCOC(=O)CNC(=O)CSc1nnc(NC(=O)c2ccc3c(c2)OCO3)s1 | -13% | 20% | -25% | ? | 7.1µM*
CO[C@H]1COC(=O)C/C=C\[C@H](C)COC(=O)[C@@H](C)NC(=O)C/C=C\[C@@H]1C | / | / | / | -4%[10 µM] | 19%[10 µM]
CCN1CCN(CCCNC(=O)c2ccc3c(c2)NC(=O)/C(=C\c2cccc(C)c2)S3)CC1 | 0% | ? | 7.1µM* | ? | ?
Cc1nn2c(N3CCN(CCO)CC3)c3c(nc2c1-c1ccccc1)CCCC3 | 26% | 0% | 3.5µM* | 15% | 10%
COc1cccc(S(=O)(=O)Nc2ccc(C(=O)N3CCCCCC3)cc2)c1 | 6% | -12% | -23% | 8.9µM* | 8.9µM*
CC(=O)/C=C/c1ccc2ccccc2n1 | 0% | ? | ? | ? | 10µM*
NC(=S)Nc1ccc2cc[nH]c2c1 | 0% | 2% | 3% | 0% | 5%
O=C(/C=C/c1ccco1)NC(=S)Nc1ccccn1 | -5% | ? | 4% | ? | 10µM*
O=C(N/N=C/c1cc(Br)ccc1O)C(c1ccncc1)N1CCOCC1 (stereo not drawn) | 6% | 3% | ? | 16µM* | 5µM*
CCOc1ccc(OCC(=O)Nc2nccs2)cc1 | -8% | 2% | ? | -14%[10 µM] | 13µM*
CC1(c2ccc(O)cc2)NC(=O)N(c2ccccc2)N1 (stereo not drawn) | 3% | -9% | 3.2µM* | 9% | 25%
CC(C)(C)c1cc(CCC(=O)NNC(=S)NC(=O)c2ccccc2)cc(C(C)(C)C)c1O | -5% | -27% | ? | 13µM* | 11µM*
CCCc1cc(=O)[nH]c(SC/C=C/c2ccccc2)n1 | 12% | 1% | 16% | / | /
CCCCCCCCCCOC(=O)Cn1c(COc2cccc(C)c2)[n+](C)c2ccccc21 | 11% | -29% | -9% | 11µM* | -85%
Cc1ccc(C(=O)NC(=S)NCc2ccccc2)cc1 | 12% | ? | -27% | 13µM* | 10µM*
CCC1CCCCC1 | / | / | / | -1% | 1%
O=C(Nc1ccc(C(=O)N2CCN(c3ccc(Cl)cc3)CC2)cc1)c1nsc2ccccc12 | / | -4% | 6.3µM* | / | /
COC(=O)N1CCC2(CCN(Cc3nccs3)CC2)CC1 | / | / | / | -5% | 12%
CCOC(=O)c1ccc(CN(Cc2ccc(Cl)cc2Cl)S(=O)(=O)c2cccc(Cl)c2)cc1 | / | 3% | 3% | / | /
Cc1nn(CC(=O)N/N=C/c2cccs2)c(C)c1[N+](=O)[O-] | 3% | 4% | 3% | -27% | ?
SMILES | GLP-1R agonist | GLP1R cytotox | GLP-1R inv ag | VP16 counter | RORg inh
COCCCNC(=O)NC(CCC(C)C)c1c(-n2cccc2)sc2c1CCN(C)C2 (stereo not drawn) | / | -9% | 4% | / | /
CCOC(=O)C1=C(C)Nc2nnnn2C1c1c[nH]c2ccccc12 (stereo not drawn) | / | / | / | 22µM* | 49%
COc1ccc2c(c1)c(=O)c(C(=O)c1ccc(C)cc1)cn2Cc1ccccc1F | / | -9% | ? | / | /
COc1ccc(N=[N+]([O-])c2ccc(OC)cc2)cc1 | 0% | 10% | -28% | ? | 8.9µM*
O=S(=O)(Nc1cc(Sc2cccc3cccnc23)c(O)c2ccccc12)c1ccccc1 | / | / | / | 2.8µM* | 1.3µM*
COC(=O)c1cc2oc3ccccc3c2n1Cc1nc(-c2cccc(C)c2)oc1C | / | 3% | -2% | / | /
Clc1cccc(Cl)c1CSc1cc2c(nn1)-c1ccccc1CC2 | -10% | -4% | -5% | -4% | 2%
Cc1ccccc1Cn1c2ccccc2c2cnn(CC(=O)NCCc3ccccc3)c(=O)c21 | / | 7% | 18% | / | /
CN1/C(=C/C=N/NC(=O)c2ccc([N+](=O)[O-])cc2)C(C)(C)c2ccccc21 | -1% | 13% | 11% | 2.2µM* | 1.8µM*
CCn1c(SCC(=O)N/N=C/c2ccc(OC)c(OC)c2)nc2ccccc21 | ? | 2% | 0% | 0%[0.365 µM] | 21%
CCc1ccc(NC(=O)Cn2c(=O)n(CCCC(=O)NCc3ccccc3OC)c(=O)c3ccccc32)cc1 | 1% | 6% | -6% | / | /
Cc1ccnc(NC(=O)c2ccc3c(c2)OCO3)c1 | -1% | 2% | ? | ? | 13µM*
Cc1cc(C(=O)CN2CCC(C)CC2)c(C)n1-c1ccc(F)cc1 | -1% | 1% | ? | ? | 10µM*
Cc1ccc(OCC(O)CNC2CCCC2)c(C)c1 (stereo not drawn) | 4% | -16% | ? | 4% | -12%
COc1ccc2cc(-c3cc(C(=O)OCC(=O)NC4CCS(=O)(=O)C4)c4ccccc4n3)ccc2c1 (stereo not drawn) | -1% | 455% | ? | 1.8µM* | 2.8µM*
Cc1ccc(NN2C(=O)C=C(c3ccccc3)C2=O)cc1 | -3% | ? | ? | 5µM* | 3.5µM*
